The values below come from PubChem BioAssay.

Active and inactive are the calls of the source.

For experiment [1], the target named is Albumin (Bos taurus) (UniProt P02769). As to the kind of experiment: compounds binding labelled BSA control protein – biochemical, small-molecule microarray, Alexa647 label, 635/667 nm fluorescence, artefact control for SMM control protein annotation, profiling panel (AID 1118).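 Further: score merges 667 nm emission intensity and signal-to-noise per printed compound spot.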 The conditions noted are these: BSA-A647 binding, fluorescence 635 nm, higher = more signal.

A short description of experiment [2]: probe aXIP binding to arrayed compounds – biochemical, NeuroSMM set, 635/667 nm fluorescence, primary screen (AID 1119).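 Further: probe is the protein aXip251-270 applied at 1 µg/mL to compound-printed slides; binding of probe to printed compounds measured as 667 nm fluorescence plus signal to noise.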 The conditions noted are these: small-molecule microarray, higher = more signal, called active from +8 up or from −8 down.
A short description of experiment [3]: probe aNOTCH3 binding on compound microarray – biochemical, small-molecule microarray, 635/667 nm fluorescence, primary screen (AID 1120).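 Further: probe is a biotin-tagged antibody raised against NOTCH3 rather than NOTCH3 protein; score merges spot fluorescence near 667 nm with spot signal to noise.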 The conditions noted are these: higher = more signal.
Experiment [4] in a line: probe aNOTCH2 binding on compound microarray – biochemical, small-molecule microarray, 635/667 nm fluorescence, primary screen (AID 1121).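 Further: score merges feature fluorescence read at 667 nm with its signal to noise.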 Particulars: higher = more signal.
Experiment [5] concerns the target Carbonic anhydrase 2 (Homo sapiens) (UniProt P00918). In words: compounds binding carbonic anhydrase 2 – biochemical, small-molecule microarray, Alexa647-labelled CAII, profiling panel (AID 1122). The conditions noted are these: CAII-A647 binding fluorescence, higher = more signal.
Experiment [6] in a line: COS7 lysate on small-molecule microarray, probe aHis, 635 nm (AID 1123).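 Further: z-score combines 667nm fluorescence intensity with signal-to-noise per printed compound spot.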 The conditions noted are these: COS7 cell lysate, fluorescence, higher = more signal.
Experiment [7] in a line: probe aLAP1 signal on lysate-treated microarray – cell lysate, small-molecule microarray, COS7 lysate, primary screen (AID 1124).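 Further: lysate comes from COS7 cells expressing LAP1 and is applied at 0.3 µg/mL; score merges spot fluorescence near 667 nm with signal-to-noise over triplicate slides.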 Particulars: probe aLAP1, fluorescence, higher = more signal.
Experiment [8] concerns Sam68 (KHDRBS1). In words: compounds binding KHDRBS1 protein – biochemical, small-molecule microarray, 635 nm fluorescence, primary screen (AID 1125).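 Further: score merges 667 nm channel intensity with signal to noise over triplicate slides.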 The conditions noted are these: higher = more signal.
Experiment [9] relates to Chordin-like protein 2 (CHRDL2). In words: compounds binding chordin-like 2 – biochemical, small-molecule microarray, 635 nm fluorescence, primary screen (AID 1126).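 Further: printed compound slides probed with Chrdl2 protein at 4 µg/mL for 1 h at 4 C; score merges 667 nm emission intensity with signal to noise over three replicate slides.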 Particulars: fluorescence 635 nm, higher = more signal.
For experiment [10], the target named is Concanavalin-A (Canavalia ensiformis) (UniProt P02866). As to the kind of experiment: compounds binding concanavalin A lectin – biochemical, small-molecule microarray, Alexa647 label, 635 nm, artefact control for SMM control protein annotation, primary screen (AID 1127).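 Further: z combines 667 nm emission intensity with signal-to-noise across three replicate slides.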 The conditions noted are these: ConA-A647 binding fluorescence, higher = more signal.
The nature of experiment [11]: compounds binding Alexa647 anti-His antibody – biochemical, small-molecule microarray, 635 nm fluorescence, artefact control for SMM control protein annotation, primary screen (AID 1128).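 Further: score merges feature fluorescence with signal-to-noise for each printed compound spot.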 The conditions noted are these: higher = more signal.
Experiment [12] has as its system Human papillomavirus type 1a E7 protein (residues 1-88). In words: HPV1a E7 small-molecule binders, primary screen, biochemical, small-molecule microarray, residues 1-88, 635 nm (AID 1129). Particulars: small-molecule microarray binding, fluorescence 635 nm; higher = more signal.
For experiment [13], the target named is Focal adhesion kinase 1 (Homo sapiens) (UniProt Q05397). As to the kind of experiment: PTK2 protein binding on printed compound slides – biochemical, small-molecule microarray, 635/667 nm fluorescence, BSA, DTT, primary screen (AID 1130).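 Further: composite of spot emission at 667 nm and signal to noise over triplicate slides.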 Particulars: 635 nm fluorescence, higher = more signal.
Experiment [14] concerns Fibrinogen (Alexa647-labelled). As to the kind of experiment: Alexa647-fibrinogen binding to printed small molecules – biochemical, small-molecule microarray, 635/667 nm fluorescence, artefact control for SMM control-protein annotation, profiling panel (AID 1131).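 Further: z-score merges 667 nm fluorescence with per-spot signal-to-noise over triplicate slides.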 The conditions noted are these: fibrinogen-A647 binding fluorescence, higher = more signal.
The target of experiment [15] is Follistatin (Homo sapiens) (UniProt P19883). In words: FST protein binding to printed compounds – biochemical, small-molecule microarray, 635/667 nm fluorescence, primary screen (AID 1132). Particulars: 635 nm fluorescence, higher = more signal.
Experiment [16] deals with Fibroblast growth factor 2 (Homo sapiens) (UniProt P09038). As to the kind of experiment: basic fibroblast growth factor binding to printed compounds – biochemical, small-molecule microarray, 635/667 nm fluorescence, primary screen (AID 1133). Particulars: FGF2, fluorescence 635/667, higher = more signal.
Experiment [17] in a line: JC-1 mitochondrial potential readout, lung cancer cells – cell-based, A549, JC-1 fluorescence, basal, 24 h, 100 nL, profiling panel (AID 1138).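 Further: A549 lung adenocarcinoma cells under basal conditions with no added stimulus; test concentration not given here.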 Particulars: higher = more signal.
In experiment [18] the test system is Lefty1. As to the kind of experiment: Lefty1 protein binding to printed compounds – biochemical, small-molecule microarray, 635/667 nm fluorescence, primary screen (AID 1139). Particulars: fluorescence 635/667, higher = more signal.
Experiment [19] relates to wheat germ agglutinin (Triticum aestivum), Alexa647-labelled. As to the kind of experiment: Alexa647-WGA lectin binding to printed small molecules – biochemical, small-molecule microarray, 635/667 nm fluorescence, artefact control for SMM control-protein annotation, profiling panel (AID 1140).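 Further: score merges 667 nm feature emission with signal to noise over triplicate slides.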 Particulars: WGA-A647 binding, 635 nm fluorescence, higher = more signal.
The target of experiment [20] is Luciferin 4-monooxygenase (Photinus pyralis) (UniProt P08659). In words: inhibition of purified Photinus pyralis luciferase – biochemical, luminescence, purified enzyme, 2006 set, primary screen (AID 1141).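 Further: cell-free assay with purified firefly luciferase at 100 ng per well in PBS; test concentration not given here.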 The conditions noted are these: purified firefly luciferase, SteadyGlo luminescence, 30 min; higher = more signal, called active from +8 up or from −8 down.
Sequence of Luciferin 4-monooxygenase (Photinus pyralis) (P08659 whole entry, looked up): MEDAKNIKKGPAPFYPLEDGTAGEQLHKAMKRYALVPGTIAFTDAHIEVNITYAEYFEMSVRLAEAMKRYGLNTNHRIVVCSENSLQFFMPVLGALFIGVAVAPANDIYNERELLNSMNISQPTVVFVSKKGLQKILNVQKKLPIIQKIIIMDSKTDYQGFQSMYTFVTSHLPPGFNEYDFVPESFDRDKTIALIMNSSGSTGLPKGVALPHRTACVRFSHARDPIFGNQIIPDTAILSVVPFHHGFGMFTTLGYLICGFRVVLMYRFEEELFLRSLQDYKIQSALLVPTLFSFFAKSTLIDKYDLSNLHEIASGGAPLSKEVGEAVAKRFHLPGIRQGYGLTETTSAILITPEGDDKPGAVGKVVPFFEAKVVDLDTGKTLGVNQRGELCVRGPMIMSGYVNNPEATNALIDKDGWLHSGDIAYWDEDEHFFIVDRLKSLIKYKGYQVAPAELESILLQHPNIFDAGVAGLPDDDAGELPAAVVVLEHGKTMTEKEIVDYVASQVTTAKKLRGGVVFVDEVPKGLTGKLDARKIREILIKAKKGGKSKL

Sequence of Fibroblast growth factor 2 (Homo sapiens) (P09038 whole entry, looked up): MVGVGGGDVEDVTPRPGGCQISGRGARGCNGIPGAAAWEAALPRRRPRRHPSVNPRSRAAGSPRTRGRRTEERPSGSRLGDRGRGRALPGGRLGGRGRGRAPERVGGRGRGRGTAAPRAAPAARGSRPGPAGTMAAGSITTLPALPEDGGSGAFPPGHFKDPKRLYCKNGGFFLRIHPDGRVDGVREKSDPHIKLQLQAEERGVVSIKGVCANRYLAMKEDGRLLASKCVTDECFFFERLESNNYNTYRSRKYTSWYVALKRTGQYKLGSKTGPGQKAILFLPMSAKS
Sequence of Focal adhesion kinase 1 (Homo sapiens) (Q05397 whole entry, looked up): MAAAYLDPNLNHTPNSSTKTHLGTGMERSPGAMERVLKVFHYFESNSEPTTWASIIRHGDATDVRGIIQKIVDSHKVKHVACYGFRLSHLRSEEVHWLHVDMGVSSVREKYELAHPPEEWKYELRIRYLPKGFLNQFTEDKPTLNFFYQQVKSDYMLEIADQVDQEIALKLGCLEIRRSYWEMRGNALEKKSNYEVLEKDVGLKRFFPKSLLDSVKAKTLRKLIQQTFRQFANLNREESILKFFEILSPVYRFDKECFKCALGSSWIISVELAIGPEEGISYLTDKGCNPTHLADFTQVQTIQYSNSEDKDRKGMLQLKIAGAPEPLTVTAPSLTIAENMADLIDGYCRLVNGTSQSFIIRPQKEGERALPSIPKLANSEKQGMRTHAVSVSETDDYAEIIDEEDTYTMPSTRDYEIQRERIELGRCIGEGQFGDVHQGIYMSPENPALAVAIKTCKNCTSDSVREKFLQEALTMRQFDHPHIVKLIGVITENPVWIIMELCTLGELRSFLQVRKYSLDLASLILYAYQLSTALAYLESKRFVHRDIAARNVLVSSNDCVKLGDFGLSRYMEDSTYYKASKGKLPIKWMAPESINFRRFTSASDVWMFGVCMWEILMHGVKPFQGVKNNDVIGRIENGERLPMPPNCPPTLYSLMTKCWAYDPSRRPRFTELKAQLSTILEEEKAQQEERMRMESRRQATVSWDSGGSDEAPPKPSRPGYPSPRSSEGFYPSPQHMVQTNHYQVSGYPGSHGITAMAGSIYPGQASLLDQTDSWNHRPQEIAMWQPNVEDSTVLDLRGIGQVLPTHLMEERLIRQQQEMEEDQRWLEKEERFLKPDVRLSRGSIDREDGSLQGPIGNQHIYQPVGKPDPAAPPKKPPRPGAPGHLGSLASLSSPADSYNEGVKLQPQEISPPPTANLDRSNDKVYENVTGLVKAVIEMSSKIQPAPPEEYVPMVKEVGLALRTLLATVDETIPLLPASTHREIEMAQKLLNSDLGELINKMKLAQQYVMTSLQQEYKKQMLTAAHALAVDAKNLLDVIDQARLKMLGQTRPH
Sequence of Follistatin (Homo sapiens) (P19883 whole entry, looked up): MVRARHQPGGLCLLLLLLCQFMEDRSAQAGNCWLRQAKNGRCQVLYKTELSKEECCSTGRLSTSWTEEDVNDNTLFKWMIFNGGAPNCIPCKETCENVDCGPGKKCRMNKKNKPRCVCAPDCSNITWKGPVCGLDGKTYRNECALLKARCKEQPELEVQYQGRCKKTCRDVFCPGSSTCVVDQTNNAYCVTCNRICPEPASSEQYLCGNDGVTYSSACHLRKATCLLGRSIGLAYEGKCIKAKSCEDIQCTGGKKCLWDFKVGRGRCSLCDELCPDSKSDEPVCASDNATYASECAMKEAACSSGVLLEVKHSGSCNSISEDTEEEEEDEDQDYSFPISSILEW
Sequence of Albumin (Bos taurus) (P02769 whole entry, looked up): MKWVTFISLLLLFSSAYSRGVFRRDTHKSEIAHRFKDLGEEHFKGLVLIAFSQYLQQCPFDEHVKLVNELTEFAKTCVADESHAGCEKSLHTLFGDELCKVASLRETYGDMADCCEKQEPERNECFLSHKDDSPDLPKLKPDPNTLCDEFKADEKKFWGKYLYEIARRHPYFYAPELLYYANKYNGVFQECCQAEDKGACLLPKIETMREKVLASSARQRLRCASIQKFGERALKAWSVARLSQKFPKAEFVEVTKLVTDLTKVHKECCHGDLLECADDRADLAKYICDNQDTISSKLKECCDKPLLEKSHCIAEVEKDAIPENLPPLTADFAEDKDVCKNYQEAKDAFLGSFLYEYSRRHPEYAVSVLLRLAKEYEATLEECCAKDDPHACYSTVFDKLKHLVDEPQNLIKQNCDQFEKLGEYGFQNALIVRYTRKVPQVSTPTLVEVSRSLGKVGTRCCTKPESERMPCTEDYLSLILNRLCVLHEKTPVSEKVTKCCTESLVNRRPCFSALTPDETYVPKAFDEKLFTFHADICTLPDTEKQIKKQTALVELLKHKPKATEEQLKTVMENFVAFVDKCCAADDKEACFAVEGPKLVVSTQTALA
Sequence of Concanavalin-A (Canavalia ensiformis) (P02866 whole entry, looked up): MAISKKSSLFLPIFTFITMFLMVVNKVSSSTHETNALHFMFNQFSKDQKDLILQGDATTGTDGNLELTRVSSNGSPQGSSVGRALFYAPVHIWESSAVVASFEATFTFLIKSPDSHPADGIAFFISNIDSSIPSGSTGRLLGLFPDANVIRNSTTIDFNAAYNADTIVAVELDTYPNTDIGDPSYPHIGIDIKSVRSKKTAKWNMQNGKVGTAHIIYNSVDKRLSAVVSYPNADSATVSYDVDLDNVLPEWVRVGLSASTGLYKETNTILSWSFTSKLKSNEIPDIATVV

As for `CC(C)CCC[C@@H](C)[C@H]1CC[C@@]2(C)C3=C(CC[C@]12C)[C@@]1(C)CC[C@H](OC(=O)CCl)C(C)(C)C1CC3` (stereo not given in full), the composite z-score in experiment [1] is 0.256; in experiment [3], 0.183; in experiment [4] it was -0.0829; in experiment [5] it was 0.153; in [6], 0.555; in [7], -0.0674. In addition, the composite z-score in [8] is 0.404; in [9] it was 0.549; in [10] it was 0.47; in experiment [11], -0.107; in experiment [12] it was 0.708; in [13], 0.272. Further, the composite z-score in experiment [14] came out at 0.649; in experiment [15] it was 0.409; in experiment [16], 0.363; in experiment [18], 0.327; in experiment [19], 0.274. For the same compound, the composite Z-score in experiment [2] is 0.222 (inactive). Moreover, the figures for the z-score in experiment [17] and in experiment [20] were 1.35 and -1.28 (inactive), respectively.
For the compound `C=C(COC)C(=O)CC[C@H](OC(=O)c1cccnc1)c1cccc(OCCO)c1`, the composite z-score in [1] is -0.197; in experiment [3] it was 0.53; in [4] it was 0.156; in experiment [5] it was 0.608; in experiment [6] it was 0.613; in experiment [7] it was 0.123. Further, the composite z-score in experiment [8] is 0.579; in experiment [9], 0.601; in experiment [10], -0.0509; in experiment [11] it was -0.107; in experiment [12], 0.0325; in [13], 0.481. For the same compound, the composite z-score in experiment [14] is -0.09; in [15], 0.896; in [16], 1.57; in experiment [18], 1.05; in experiment [19] it was -0.363. Further, the composite Z-score in [2] was -0.19 (inactive). Besides, the z-score in experiment [17] is 1.39; in experiment [20], -2.13 (inactive).
On to `CO[C@H]1O[C@H](CO)[C@@H](OC(=O)Nc2ccccc2)[C@H](OC(=O)Nc2ccc3c(c2)OCO3)[C@H]1OC(=O)Nc1ccc2c(c1)OCO2`, for which the composite z-score in experiment [1] was 0.06; in experiment [3] it was 0.224; in experiment [4], -0.0289; in experiment [5] it was 0.599; in [6] it was 2.14; in experiment [7], 0.294. Also, the composite z-score is 1.29 in experiment [8]; -0.494 in experiment [9]; 1.18 in [10]; 1.75 in experiment [11]; 1.19 in experiment [12]; 2.04 in experiment [13]. Besides, the composite z-score was 0.172 in [14]; 0.612 in experiment [15]; -0.0687 in experiment [16]; 0.345 in experiment [18]; 0.571 in experiment [19]. Besides, the composite Z-score in experiment [2] was 0.219 (inactive). For the same compound, the z-score in experiment [17] was 0.316; in [20] it was -1.63 (inactive).
As for `C=CCNC(=O)[C@@H]1[C@H]2C(=O)O[C@H](c3ccccc3)[C@H](c3ccccc3)N2[C@H](c2ccc(O)cc2)[C@@]12C(=O)N(C(=O)OCCOC)c1ccc(C#Cc3ccc(OC)cc3)cc12`, the composite z-score in experiment [1] was -0.0706; in [3] it was 0.13; in experiment [4], 0.0406; in experiment [5] it was 0.484; in experiment [6] it was 1.46; in experiment [7] it was 0.478. The composite z-score in experiment [8] was 1.32; in experiment [9], 0.455; in experiment [10], 1.12; in experiment [11] it was 0.539; in experiment [12], 1.13; in experiment [13], 1.68. Further, the composite z-score in experiment [14] is 0.8; in [15], 0.949; in [16], 0.915; in [18] it was 0.544; in experiment [19], 1.06. Also, in [2], the composite Z-score was 0.574 (inactive). In addition, the z-score is -0.0671 in experiment [17] and -1.23 (inactive) in [20].
Regarding `[N-]=[N+]=NCc1ccccc1C[C@@]1(C(=O)NCc2ccccc2)N=C(c2ccc(OCCCO)cc2)O[C@@H]1c1ccccc1`, the composite z-score was 0.825 in experiment [1]; 0.0562 in experiment [3]; -0.0389 in experiment [4]; 0.28 in experiment [5]; 0.86 in [6]; -0.401 in experiment [7]. The composite z-score in [8] was 0.474; in experiment [9], -1.01; in [10], 0.266; in [11] it was 1.87; in [12], 1.13; in experiment [13] it was 0.621. Also, the composite z-score in [14] is 0.483; in experiment [15], 0.327; in experiment [16], -0.165; in experiment [18], -0.698; in [19] it was 1. In experiment [2], the composite Z-score is 0.109 (inactive). Moreover, the values for the z-score in experiment [17] and in experiment [20] were 1.79 and -1.15 (inactive), respectively.
